From PubChem BioAssay (EPA / NIEHS)
Inconclusive results are not listed. Active and inactive are the calls of the source. Rule for the calls, unless noted: active = hit-call score of the fitted dose curve at least 0.9, where 1 is the maximum; inactive = score below 0.9.

Legend:
[1] = target: Oxysterols receptor LXR-alpha (Homo sapiens) (UniProt Q13133); assay: ATG_LXRa_TRANS: Attagene TRANS-FACTORIAL HepG2 Assay for human Liver X Receptor alpha (LXRa) (AID 2282980; active = hit-call score of the fitted dose curve at least 0.9, where 1 is the maximum); details: HepG2 Attagene TRANS reporter, LXRa transactivation
Chain of Oxysterols receptor LXR-alpha (Homo sapiens) (Q13133 whole entry, looked up, the tested form may be a part): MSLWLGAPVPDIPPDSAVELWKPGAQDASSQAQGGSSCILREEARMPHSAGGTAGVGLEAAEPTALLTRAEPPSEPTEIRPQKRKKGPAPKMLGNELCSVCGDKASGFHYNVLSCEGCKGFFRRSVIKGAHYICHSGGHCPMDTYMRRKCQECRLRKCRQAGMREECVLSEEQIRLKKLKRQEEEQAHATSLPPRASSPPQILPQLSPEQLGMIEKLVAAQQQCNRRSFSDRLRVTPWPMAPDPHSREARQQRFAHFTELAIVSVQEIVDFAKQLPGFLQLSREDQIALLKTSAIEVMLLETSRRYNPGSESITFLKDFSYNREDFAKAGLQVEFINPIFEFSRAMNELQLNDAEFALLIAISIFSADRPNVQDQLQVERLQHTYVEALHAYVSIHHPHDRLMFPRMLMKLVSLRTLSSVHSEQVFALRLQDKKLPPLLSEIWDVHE
Method in brief: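 Read-out: reporter transcript levels by RT-PCR plus capillary electrophoresis, fluorescence intensity. Transiently transfected HepG2, exogenous NR-GAL4 chimera, GAL4-UAS reporters; 24 h compound exposure. Activity = increase over DMSO negative control.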

[2] = ATG_M_06_TRANS: Attagene TRANS-FACTORIAL HepG2 Assay for M06 Transcription Factor (Internal Marker) (AID 2282983; active = hit-call score of the fitted dose curve at least 0.9, where 1 is the maximum); details: HepG2 Attagene TRANS M06 internal marker reporter
Method in brief: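 Read-out: fluorescent reporter cDNA fragments resolved by capillary electrophoresis after RT-PCR and HpaI cut. Source cells were HepG2 carrying transfected multi-reporter GAL4 constructs, dosed 24 h. Increase over DMSO control analysed.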

[3] = target: Nuclear receptor subfamily 4 group A member 2 (Homo sapiens) (UniProt P43354); assay: ATG_NURR1_TRANS: Attagene TRANS-FACTORIAL HepG2 Assay for human Nuclear Receptor Related Protein 1 (NURR1) (AID 2282985; active = hit-call score of the fitted dose curve at least 0.9, where 1 is the maximum); details: HepG2 Attagene TRANS reporter, mRNA readout
Chain of Nuclear receptor subfamily 4 group A member 2 (Homo sapiens) (P43354 whole entry, looked up, the tested form may be a part): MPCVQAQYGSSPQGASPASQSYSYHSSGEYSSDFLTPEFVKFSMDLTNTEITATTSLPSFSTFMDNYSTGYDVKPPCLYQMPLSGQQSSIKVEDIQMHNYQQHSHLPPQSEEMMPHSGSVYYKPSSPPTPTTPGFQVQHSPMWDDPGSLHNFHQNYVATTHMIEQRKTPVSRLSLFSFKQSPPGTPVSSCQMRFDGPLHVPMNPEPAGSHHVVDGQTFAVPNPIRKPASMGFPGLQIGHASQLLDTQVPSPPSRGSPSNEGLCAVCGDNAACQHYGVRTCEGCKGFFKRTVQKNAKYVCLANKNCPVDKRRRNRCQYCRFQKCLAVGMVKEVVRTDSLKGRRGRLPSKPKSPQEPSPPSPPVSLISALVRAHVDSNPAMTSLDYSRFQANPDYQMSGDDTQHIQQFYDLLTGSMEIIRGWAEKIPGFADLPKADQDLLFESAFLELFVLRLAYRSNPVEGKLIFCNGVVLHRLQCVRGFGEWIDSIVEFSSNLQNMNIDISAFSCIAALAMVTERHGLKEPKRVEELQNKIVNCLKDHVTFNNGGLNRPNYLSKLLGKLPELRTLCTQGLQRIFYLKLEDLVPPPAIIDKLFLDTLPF
Method in brief: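 Read-out: reporter mRNA induction by RT-PCR plus capillary electrophoresis with fluorescence detection, after 24 h dosing of transfected HepG2 cells. Exogenous NR-Gal4 chimera activity drives GAL4-UAS reporter; activity fitted upward versus DMSO.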

[4] = target: Transcriptional activator Myb (Homo sapiens) (UniProt P10242); assay: ATG_Myb_CIS: Attagene CIS-FACTORIAL HepG2 Assay for human Myeloblastosis (Myb) Proto-Oncogene Transcription Factor (AID 2282986); details: HepG2 Attagene CIS-FACTORIAL Myb reporter transcription; actives raise or lower the signal
Chain of Transcriptional activator Myb (Homo sapiens) (P10242 whole entry, looked up): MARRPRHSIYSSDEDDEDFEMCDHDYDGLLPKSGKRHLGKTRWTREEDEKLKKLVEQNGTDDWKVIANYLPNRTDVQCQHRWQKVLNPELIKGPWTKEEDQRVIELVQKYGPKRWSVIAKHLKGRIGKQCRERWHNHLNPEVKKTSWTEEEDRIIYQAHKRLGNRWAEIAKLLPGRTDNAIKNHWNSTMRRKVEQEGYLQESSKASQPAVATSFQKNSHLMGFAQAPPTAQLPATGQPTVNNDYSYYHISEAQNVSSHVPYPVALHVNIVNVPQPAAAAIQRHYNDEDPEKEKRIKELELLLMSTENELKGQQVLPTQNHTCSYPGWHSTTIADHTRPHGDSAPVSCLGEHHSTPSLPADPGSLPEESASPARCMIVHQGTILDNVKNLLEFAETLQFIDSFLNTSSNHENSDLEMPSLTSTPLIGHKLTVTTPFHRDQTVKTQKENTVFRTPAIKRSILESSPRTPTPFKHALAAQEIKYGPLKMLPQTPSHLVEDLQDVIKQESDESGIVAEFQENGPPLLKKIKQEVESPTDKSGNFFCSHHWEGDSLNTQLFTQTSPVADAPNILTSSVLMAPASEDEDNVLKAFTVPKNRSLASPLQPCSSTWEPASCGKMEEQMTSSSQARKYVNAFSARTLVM
Method in brief: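 Reporter mRNA is quantified by RT-PCR and capillary electrophoresis 24 h after dosing HepG2 cells transfected with cis-regulated reporter units, which track endogenous transcription factor activity. Gain and loss of signal are fitted versus DMSO baseline.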

[5] = target: Nuclear respiratory factor 1 (Homo sapiens) (UniProt Q16656); assay: ATG_NRF1_CIS: Attagene CIS-FACTORIAL HepG2 Assay for human Nuclear Respiratory Factor 1 (NRF1) Orphan Gene (AID 2282987); details: HepG2 NRF1 cis-element reporter, Attagene multiplex; actives raise or lower the signal
Chain of Nuclear respiratory factor 1 (Homo sapiens) (Q16656 whole entry, looked up): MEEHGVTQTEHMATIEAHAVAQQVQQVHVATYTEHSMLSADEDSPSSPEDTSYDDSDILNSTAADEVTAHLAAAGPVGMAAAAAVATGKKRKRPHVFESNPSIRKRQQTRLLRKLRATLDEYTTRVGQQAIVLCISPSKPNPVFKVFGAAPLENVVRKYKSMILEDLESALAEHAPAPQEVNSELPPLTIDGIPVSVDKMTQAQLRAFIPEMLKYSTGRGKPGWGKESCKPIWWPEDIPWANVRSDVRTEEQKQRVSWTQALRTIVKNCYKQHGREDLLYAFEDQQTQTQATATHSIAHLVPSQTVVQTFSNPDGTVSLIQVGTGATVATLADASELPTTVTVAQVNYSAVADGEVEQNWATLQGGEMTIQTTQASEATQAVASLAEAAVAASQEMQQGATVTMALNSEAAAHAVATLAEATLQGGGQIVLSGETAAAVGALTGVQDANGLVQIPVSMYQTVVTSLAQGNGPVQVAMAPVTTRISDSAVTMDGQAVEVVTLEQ
Method in brief: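 Endogenous NRF1-driven reporter transcription in transfected HepG2 cells after 24 h treatment. Readout: RT-PCR products, 6-FAM labelled and resolved by capillary electrophoresis; changes fitted both directions relative to DMSO.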

[6] = ATG_NFI_CIS: Attagene CIS-FACTORIAL HepG2 Assay for human Nuclear Factor I (NFI) (AID 2282989); details: HepG2 cis-regulatory reporter, NFI response element transcription; actives raise or lower the signal
Method in brief: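 HepG2, transient MRTU, 24 h exposure; RNA→cDNA→PCR→FAM label→HpaI→CE fluorescence. Bidirectional fit, DMSO = baseline.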

[7] = target: Myc proto-oncogene protein (Homo sapiens) (UniProt P01106); assay: ATG_Myc_CIS: Attagene CIS-FACTORIAL HepG2 Assay for human Myelocytomatosis (Myc) Proto-Oncogene Transcription Factor (AID 2282990); details: HepG2, Attagene cis-reporter transcription factor activity; actives raise or lower the signal
Chain of Myc proto-oncogene protein (Homo sapiens) (P01106 whole entry, looked up): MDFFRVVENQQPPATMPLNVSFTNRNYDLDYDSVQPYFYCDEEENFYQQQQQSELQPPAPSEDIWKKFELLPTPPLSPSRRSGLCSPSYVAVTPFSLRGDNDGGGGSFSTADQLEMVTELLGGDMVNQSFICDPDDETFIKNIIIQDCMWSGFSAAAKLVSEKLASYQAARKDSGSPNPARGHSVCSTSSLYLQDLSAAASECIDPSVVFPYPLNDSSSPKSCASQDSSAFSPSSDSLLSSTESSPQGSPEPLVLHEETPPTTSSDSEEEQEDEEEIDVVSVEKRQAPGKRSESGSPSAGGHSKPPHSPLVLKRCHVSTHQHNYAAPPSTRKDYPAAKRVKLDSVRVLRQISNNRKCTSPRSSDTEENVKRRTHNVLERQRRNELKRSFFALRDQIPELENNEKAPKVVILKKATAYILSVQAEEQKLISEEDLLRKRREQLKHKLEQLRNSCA
Method in brief: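 Transiently transfected HepG2 cells bearing cis-promoter reporter units for endogenous transcription factors; 24 h exposure. Reporter mRNA measured by RT-PCR, 6-FAM primer extension, HpaI cut and capillary electrophoresis; bidirectional fit relative to DMSO.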

[8] = ATG_Oct_MLP_CIS: Attagene CIS-FACTORIAL HepG2 Assay for human Octamer-Binding Transcription Factor (Oct) (AID 2282993); details: HepG2 Attagene cis-factorial Oct reporter, mRNA; actives raise or lower the signal
Method in brief: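 Multiplexed cis-reporter assay in human liver HepG2 cells, 24 h incubation. Reporter RNA amplified and labelled, then resolved by capillary electrophoresis; DMSO serves as negative control and baseline.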

[9] = target: Cellular tumor antigen p53 (Homo sapiens) (UniProt P04637); assay: ATG_p53_CIS: Attagene CIS-FACTORIAL HepG2 Assay for human p53 Transcription Factor (AID 2282994); details: HepG2 p53 cis-element reporter, Attagene mRNA; actives raise or lower the signal
Chain of Cellular tumor antigen p53 (Homo sapiens) (P04637 whole entry, looked up, the tested form may be a part): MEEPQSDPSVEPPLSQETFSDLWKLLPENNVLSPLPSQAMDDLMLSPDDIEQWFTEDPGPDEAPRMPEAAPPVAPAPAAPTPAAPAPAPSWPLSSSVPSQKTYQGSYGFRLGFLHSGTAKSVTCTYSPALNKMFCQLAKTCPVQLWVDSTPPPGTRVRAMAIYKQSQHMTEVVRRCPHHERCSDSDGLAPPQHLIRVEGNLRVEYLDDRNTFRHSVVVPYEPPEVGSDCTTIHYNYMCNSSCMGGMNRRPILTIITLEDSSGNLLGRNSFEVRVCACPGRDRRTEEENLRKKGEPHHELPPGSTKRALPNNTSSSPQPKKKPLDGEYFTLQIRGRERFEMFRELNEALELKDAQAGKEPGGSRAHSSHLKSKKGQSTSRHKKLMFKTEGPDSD
Method in brief: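 Steps: transfect HepG2 with multiplexed cis reporter constructs; dose chemicals 24 h; extract RNA, reverse-transcribe, PCR-amplify reporter sequences; FAM-label, HpaI-digest, resolve fragments by CE. Activity fitted both directions relative to DMSO.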

[10] = BSK_3C_TissueFactor: BioMAP Diversity Plus: 3C Assay for Tissue Factor Biomarker Activity (AID 2282997); details: BioMAP 3C HUVEC, tissue factor biomarker readout; actives raise or lower the signal
Method in brief: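 HUVEC, 3C system, 24 h post-dose; Tissue Factor by ELISA; bidirectional fit vs DMSO baseline.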

[11] = BSK_3C_uPAR: BioMAP Diversity Plus: 3C Assay for Urokinase-type plasminogen activator receptor (uPAR) Biomarker Activity (AID 2282998); details: BioMAP 3C HUVEC, uPAR biomarker ELISA; actives raise or lower the signal
Method in brief: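 Dose primary human umbilical vein endothelial cells, incubate 24 h, measure cell-surface uPAR by ELISA, then fit the signal in both directions against the DMSO negative control.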

[12] = BSK_3C_VCAM1: BioMAP Diversity Plus: 3C Assay for Vascular cell adhesion molecule 1 (VCAM1) Biomarker Activity (AID 2282999); details: BioMAP 3C HUVEC, VCAM1 ELISA, cytokine-stimulated; actives raise or lower the signal
Method in brief: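 HUVEC primary cells, 24 h compound exposure; VCAM-1 by ELISA; gain/loss of signal fitted bidirectionally vs DMSO baseline.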

[13] = BSK_4H_Eotaxin3: BioMAP Diversity Plus: 4H Assay for Eotaxin 3 Biomarker Activity (AID 2283000); details: primary human endothelial cells (HUVEC); actives raise or lower the signal
Method in brief: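 Readout is Eotaxin-3 (CCL26) level by ELISA in primary human umbilical vein endothelial cells harvested 24 h after chemical exposure; activity fitted in both directions against DMSO control.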

[14] = target: human Peroxisome Proliferator-activated Receptor delta (PPARd), PPARD (gene 5467) (UniProt Q03181); assay: ATG_PPARd_TRANS: Attagene TRANS-FACTORIAL HepG2 Assay for human Peroxisome Proliferator-activated Receptor delta (PPARd) (AID 2283002; active = hit-call score of the fitted dose curve at least 0.9, where 1 is the maximum)
Chain of human Peroxisome Proliferator-activated Receptor delta (PPARd), PPARD (gene 5467) (Q03181 whole entry, looked up, the tested form may be a part): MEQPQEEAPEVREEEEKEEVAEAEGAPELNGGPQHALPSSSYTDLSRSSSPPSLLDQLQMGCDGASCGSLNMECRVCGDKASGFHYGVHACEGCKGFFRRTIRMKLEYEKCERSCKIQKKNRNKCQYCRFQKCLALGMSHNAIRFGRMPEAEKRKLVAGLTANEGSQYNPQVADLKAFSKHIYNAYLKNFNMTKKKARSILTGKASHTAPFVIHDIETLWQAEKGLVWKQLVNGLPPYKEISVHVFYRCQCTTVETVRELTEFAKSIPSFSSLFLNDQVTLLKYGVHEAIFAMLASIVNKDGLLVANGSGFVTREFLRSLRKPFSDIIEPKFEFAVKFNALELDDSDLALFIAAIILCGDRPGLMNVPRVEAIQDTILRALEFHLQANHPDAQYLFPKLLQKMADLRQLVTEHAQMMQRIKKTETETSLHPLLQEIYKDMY
Method in brief: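 HepG2 cells transiently transfected with GAL4-UAS multiplexed reporter units driven by exogenous chimeric NR-GAL4 proteins; 24 h compound exposure. Reporter mRNA measured by RT-PCR, 6-FAM primer extension, HpaI digestion and capillary electrophoresis; gain of signal fitted relative to DMSO.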

[15] = target: Oxysterols receptor LXR-beta (Homo sapiens) (UniProt P55055); assay: ATG_LXRb_TRANS: Attagene TRANS-FACTORIAL HepG2 Assay for human Liver X Receptor beta (LXRb) (AID 2282981; active = hit-call score of the fitted dose curve at least 0.9, where 1 is the maximum); details: HepG2 Attagene TRANS GAL4-LXRb reporter, mRNA
Chain of Oxysterols receptor LXR-beta (Homo sapiens) (P55055 whole entry, looked up, the tested form may be a part): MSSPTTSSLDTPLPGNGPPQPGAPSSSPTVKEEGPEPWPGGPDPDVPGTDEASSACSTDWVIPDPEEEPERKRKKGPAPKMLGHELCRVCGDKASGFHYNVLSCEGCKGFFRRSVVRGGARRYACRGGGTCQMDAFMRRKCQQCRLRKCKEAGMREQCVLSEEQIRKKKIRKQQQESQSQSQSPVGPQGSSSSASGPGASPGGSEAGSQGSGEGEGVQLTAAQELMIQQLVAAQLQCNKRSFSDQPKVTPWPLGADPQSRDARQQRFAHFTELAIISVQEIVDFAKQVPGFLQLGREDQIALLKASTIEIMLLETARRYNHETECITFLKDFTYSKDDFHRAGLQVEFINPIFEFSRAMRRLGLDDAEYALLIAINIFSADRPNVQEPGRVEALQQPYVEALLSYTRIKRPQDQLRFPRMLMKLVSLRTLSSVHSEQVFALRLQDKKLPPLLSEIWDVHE
Method in brief: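 Readout: fluorescent reporter mRNA fragments resolved by capillary electrophoresis after RT-PCR. System: transiently transfected human HepG2, exogenous LXRb-Gal4 chimera driving GAL4-UAS reporter, 24 h dosing. Activity fitted upward against DMSO baseline.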

[16] = ATG_M_32_TRANS: Attagene TRANS-FACTORIAL HepG2 Assay for M32 Transcription Factor (Internal Marker) (AID 2282984; active = hit-call score of the fitted dose curve at least 0.9, where 1 is the maximum;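 note: transcript level of a background control reporter unit measured by RT-PCR and capillary electrophoresis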); details: HepG2 Attagene TRANS M32 internal marker reporter
Method in brief: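 Read-out: fluorescent reporter cDNA fragments resolved by capillary electrophoresis after RT-PCR of total RNA. Transfected HepG2 cells were exposed to chemical for 24 h. Activity scored in the positive direction relative to DMSO.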

[17] = target: Hepatocyte nuclear factor 4-alpha (Homo sapiens) (UniProt P41235); assay: ATG_HNF4a_TRANS: Attagene TRANS-FACTORIAL HepG2 Assay for human Hepatocyte Nuclear Factor 4 alpha (HNF4a) (AID 2282982; active = hit-call score of the fitted dose curve at least 0.9, where 1 is the maximum); details: HepG2 HNF4a transactivation reporter, mRNA readout
Chain of Hepatocyte nuclear factor 4-alpha (Homo sapiens) (P41235 whole entry, looked up): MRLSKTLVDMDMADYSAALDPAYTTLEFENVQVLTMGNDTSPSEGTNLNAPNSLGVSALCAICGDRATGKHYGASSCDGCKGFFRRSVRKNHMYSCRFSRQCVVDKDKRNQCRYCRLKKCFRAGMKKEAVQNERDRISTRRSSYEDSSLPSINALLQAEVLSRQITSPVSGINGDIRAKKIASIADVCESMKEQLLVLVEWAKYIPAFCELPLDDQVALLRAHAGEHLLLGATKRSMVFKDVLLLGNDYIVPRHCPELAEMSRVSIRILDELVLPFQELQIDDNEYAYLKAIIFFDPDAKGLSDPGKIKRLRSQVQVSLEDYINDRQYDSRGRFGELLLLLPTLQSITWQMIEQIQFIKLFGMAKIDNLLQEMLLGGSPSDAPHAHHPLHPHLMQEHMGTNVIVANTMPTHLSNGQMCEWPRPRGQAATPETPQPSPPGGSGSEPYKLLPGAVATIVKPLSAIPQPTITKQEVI
Method in brief: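 Transient MRTU transfection of HepG2, 24 h dosing. Readout: reporter mRNA via RT-PCR + capillary electrophoresis, fluorescence; activity fit upward relative to DMSO control.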

[18] = ATG_NF_kB_CIS: Attagene CIS-FACTORIAL HepG2 Assay for human Nuclear Factor Kappa B (NF-kB) (AID 2282991); details: HepG2 Attagene cis-factorial NF-kB reporter mRNA; actives raise or lower the signal
Method in brief: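 Readout is reporter transcript level, gain or loss versus DMSO, measured 24 h post-dose via RT-PCR, fluorescent labelling and capillary electrophoresis. Human HepG2 liver cells carried transiently transfected CIS reporter constructs reflecting endogenous factors.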

[19] = ATG_NRF2_ARE_CIS: Attagene CIS-FACTORIAL HepG2 Assay for human Nuclear Factor Erythroid 2 Related Factor 2 (NFR2) response to Antioxidant Response Elements (ARE) (AID 2282992); details: HepG2 Attagene ARE/NRF2 reporter, transcription factor activity; actives raise or lower the signal
Method in brief: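 Endogenous transcription factor activity in human liver HepG2 cells is tracked via a cis-element-driven reporter within a multiplexed set. mRNA induction is read by RT-PCR and capillary electrophoresis after 24 h, with DMSO as baseline.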

[20] = target: human Peroxisome Proliferator-activated Receptor alpha (PPARa), PPARA (gene 5465) (UniProt Q07869); assay: ATG_PPARa_TRANS: Attagene TRANS-FACTORIAL HepG2 Assay for human Peroxisome Proliferator-activated Receptor alpha (PPARa) (AID 2283001; active = hit-call score of the fitted dose curve at least 0.9, where 1 is the maximum)
Chain of human Peroxisome Proliferator-activated Receptor alpha (PPARa), PPARA (gene 5465) (Q07869 whole entry, looked up, the tested form may be a part): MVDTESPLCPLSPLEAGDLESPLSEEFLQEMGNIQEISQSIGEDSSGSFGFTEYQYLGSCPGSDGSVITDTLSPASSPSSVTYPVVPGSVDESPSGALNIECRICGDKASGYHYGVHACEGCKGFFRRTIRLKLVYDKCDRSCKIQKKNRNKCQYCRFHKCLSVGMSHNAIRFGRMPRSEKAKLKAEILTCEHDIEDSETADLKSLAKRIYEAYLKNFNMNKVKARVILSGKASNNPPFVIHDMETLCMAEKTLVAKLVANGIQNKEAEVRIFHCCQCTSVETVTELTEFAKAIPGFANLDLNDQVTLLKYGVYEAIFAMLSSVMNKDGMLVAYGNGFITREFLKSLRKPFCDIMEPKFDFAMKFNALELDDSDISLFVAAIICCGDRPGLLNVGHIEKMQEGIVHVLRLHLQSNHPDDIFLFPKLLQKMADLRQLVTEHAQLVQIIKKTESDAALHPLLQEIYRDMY
Method in brief: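 Transient HepG2 transfection, GAL4-UAS reporters, NR-Gal4 chimeras; 24 h compound exposure. Readout: reporter transcripts by RT-PCR, 6-FAM primer extension, HpaI digest, capillary electrophoresis. Positive direction vs DMSO baseline.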

Measured: AC50

CCCCCCCCCCCCCN1CC(C)OC(C)C1 (stereo unspecified)
not listed: [15] | [16] | [17] | [18] | [19] | [20]
inactive: all other assays above

C[N+](C)(C)CC1CO1 (stereo unspecified)
inactive: [15] | [16] | [4] | [5] | [6] | [8] | [9] | [10] | [11] | [13]

OCCCBr
not listed: [1] | [13] | [16] | [19] | [20]
inactive: all other assays above

CCC[CH2][Sn]([Cl])([CH2]CCC)[CH2]CCC
active: [3] 33.6 nM | [18] 601 nM | [9] 771 nM | [10] 148 nM | [11] 148 nM | [12] 148 nM | [13] 148 nM
not listed: [1] | [16] | [19] | [20]
inactive: all other assays above

O=P(OCCCl)(OCCCl)OCCCl
not listed: [1] | [2] | [3] | [14] | [18] | [19] | [20]
inactive: all other assays above

CCN(CC)N=O
not listed: [3] | [7] | [10] | [15] | [16] | [17] | [20]
inactive: all other assays above

O=C1CCCO1
not listed: [1] | [3] | [7] | [10] | [13] | [16] | [18] | [19]
inactive: all other assays above

CCCCC(CC)COC(=O)c1ccc(C(=O)OCC(CC)CCCC)c(C(=O)OCC(CC)CCCC)c1 (stereo unspecified)
not listed: [1] | [12] | [14] | [16] | [17] | [19] | [20]
inactive: all other assays above

c1ccc2c(c1)oc1ccccc12
not listed: [1] | [7] | [10] | [17] | [19]
inactive: all other assays above
